Results taken from PubChem BioAssay (EPA / NIEHS).
The source made the active and inactive calls. The calls were made as follows: active = hit-call score of the fitted dose curve at least 0.9, where 1 is the maximum; inactive = score below 0.9.

The molecules below were run on ABC Transporter (ABCB11), ABCB11 (gene 8647) (assay: LTEA_HepaRG_ABCB11: Life Technologies and Expression Analysis (LTEA) Assay for ABC Transporter (ABCB11) using HepaRG (AID 2283463)). Conditions: mRNA level, 48 h; actives raise or lower the signal.
Description: LTEA_HepaRG is a cell based, multiplexed-readout assay that uses HepaRG, a human liver cell line, with measurements taken at 48 hours after chemical dosing on a 96-well plate.LTEA_HepaRG_ABCB11 is one of 102 assay component(s) measured in the LTEA HepaRG cell culture assay. It is a marker of Steatosis/NR mediated transport.Data from the assay component LTEA_HepaRG_ABCB11 was analyzed into 1 endpoint. This assay endpoint, LTEA_HepaRG_ABCB11, was analyzed with bidirectional fitting relative to DMSO as the negative control and baseline of activity. Using a type of inducible reporter, measures of mRNA induction for gain or loss-of-signal activity can be used to understand regulation of transcription factor activity. To generalize the intended target to other relatable targets, this assay endpoint is annotated to the transporter intended target family, where the subfamily is ABC transporter.
A total of 1060 chemcials from the ToxCast library were tested in eight-point concentration-response experiments. Cell culture and cytotoxicity assays were conducted at Thermo Fisher Scientific's Custom Services facility (Madison, WI). A single lot of human HepaRG cells (Thermo Fisher Scientific, Frederick, MD) was used for the cell culture experiments. 96-well format collagen type I coated plates of human HepaRG cells were prepared using established methods. Briefly, cryopreserved HepaRG cells were thawed, plated at a density of approximately 100,000 cells/well in HepaRG Thaw, Plate, and General Purpose media (HPRG770, Thermo Fisher Scientific), and incubated for 48 hours. 0.5% DMSO was selected as vehicle control to balance the requisite need of DMSO in HepaRG cultures to maintain differentiation (for example, baseline metabolism, proportions of hepatocytes vs. cholangiocytes), while enabling further hepatic receptor pathway activation (for example, PXR and CAR) in response to chemical exposure. 48 hours after plating, the culture medium was replaced with HepaRG Serum-Free Incudtion Media. Cells were exposed to each test chemical in duplicate and maintained in CO2 incubators for another 48 hours. Chemical plates were thawed to room temperature and 200x concentrations of treatment groups were prepared. 8-point conentration-reponse curves were made with the highest exposure at 100 uM, followed by half-log dilutions, all in 0.5% DMSO. Each test plate contained variouse controls, induction positive controls (1mM phenobarbital), cytotoxicity positive controls ([…] aflatoxin B1), vehicle controls (0.5% DMSO), and total lysis controls (0.5% DMSO). Cell morphology images were taken using an Essen IncuCyte FLR automated microscope, with six 96-well plates imaged in about 24 minutes. Images were captured and exported and JPEG files. Spent culture media was transfered to black-well plates for the LDH assay, and remaining media was sorted at -80 C for later use. Cells were treated with RLT buffer and frozen until shipped for gene expression analysis. Total RNA was isolated from the cell suspension in 75 uL of Buffer RLT (Qiagen, Germantown, MD 20874) by Quintiles/Expression Analysis (Durham, NC) using a custom isolation procedure. Total RNA from each plate well was transferred to a preamplification plate. Fluidigm's 96.96 Dynamic ArrayTM (Fluidigm, Amsterdam, the Netherlands) technology was used for gene expression analyses by quantitative reverse transcription polymerase chain reaction (qRT-PCR, performed by Quintiles/Expression Analysis, Durham, NC)89. Standard TaqManTM Assays (Applied Biosystems/ThermoFisher Scientific, Foster City, CA) were used to assess the expression of 93 genes selected based on their selectivity and sensitivity to important hepatic receptors known to be modulated by environmental chemicals; importance in human hepatocyte functionality; and hepatotoxicity. […]
For `CC(C)(c1ccc(O)cc1)c1ccc(O)cc1`, the outcome was “inactive”.
In the case of `COC(=O)c1ccccc1C(=O)O`, the outcome is reported as “inactive”.
For `CCCCCOC(=O)COc1cc(N2C(=O)C3=C(CCCC3)C2=O)c(F)cc1Cl`, the outcome was “inactive”.
For `CCOC(=O)COc1cc(-n2ncc(C(F)(F)F)c(C)c2=O)c(F)cc1Cl`, the outcome was “inactive”.
With `C[C@]12C[C@H](O)[C@H]3[C@@H](CCC4=CC(=O)CC[C@@]43C)[C@@H]1CC[C@@H]2C(=O)CO` the outcome was “inactive”.
For `CC(C)(C)[C@@H](O)[C@@H](Cc1ccc(Cl)cc1)n1cncn1`, the outcome was “inactive”.
In the case of `CC(=O)[C@H]1CC[C@H]2[C@@H]3CCC4=CC(=O)CC[C@]4(C)[C@H]3CC[C@]12C`, the AC50 is reported as 58.5 µM (active).
For `CC(=O)S[C@@H]1CC2=CC(=O)CC[C@]2(C)[C@H]2CC[C@@]3(C)[C@@H](CC[C@@]34CCC(=O)O4)[C@H]12`, the AC50 was 67 µM (active).
For `O=C(c1ccc(O)cc1O)c1ccc(O)cc1O`, the outcome was “inactive”.
For `COCCO`, the outcome was “inactive”.
For `O=C(O)C1(C(=O)Nc2ccc(Cl)cc2Cl)CC1`, the AC50 was 61 µM (active).
In the case of `CCCOC(=O)NCCCN(C)C`, the outcome is reported as “inactive”.
For `O=C(Nc1ccc([N+](=O)[O-])cc1Cl)c1cc(Cl)ccc1O`, the AC50 was 3.37 µM (active).
`CCCOC(=O)c1ccc(C(=O)OCCC)nc1` was tested, and the outcome was “inactive”.
With `CCCN(CCC)C(=O)SCC` the outcome was “inactive”.
In the case of `COC(=O)CSc1cc(N=c2sc(=O)n3n2CCCC3)c(F)cc1Cl`, the outcome is reported as “inactive”.
`C[C@]12CC[C@@H]3c4ccc(O)cc4C[C@@H](CCCCCCCCCS(=O)CCCC(F)(F)C(F)(F)F)[C@H]3[C@@H]1CC[C@@H]2O` (stereo not given in full) was tested, and the AC50 was 10.5 µM (active).
In the case of `CCCCOCCOCCOCc1cc2c(cc1CCC)OCO2`, the outcome is reported as “inactive”.
For `CCCCC(CC)CN1C(=O)C2C3C=CC(C3)C2C1=O` (stereo not given), the AC50 was 89 µM (active).
In the case of `CCOC(=O)C(C)Oc1ccc(Oc2cnc3cc(Cl)ccc3n2)cc1` (stereo not given), the AC50 is reported as 1.93 µM (active).
For `COC(=O)c1ccc(I)cc1S(=O)(=O)NC(=O)Nc1nc(C)nc(OC)n1`, the outcome was “inactive”.
For `O=C(O)c1ccccc1`, the outcome was “inactive”.
In the case of `C#CCOC(=O)[C@@H](C)Oc1ccc(Oc2ncc(Cl)cc2F)cc1`, the AC50 is reported as 5.03 µM (active).
In the case of `CCNc1nc(N)nc(Cl)n1`, the outcome is reported as “inactive”.
`c1ccc(Nc2ccccc2)cc1` was tested, and the outcome was “inactive”.
`CCCCOC(=O)[C@@H](C)Oc1ccc(Oc2ccc(C(F)(F)F)cn2)cc1` was tested, and the AC50 was 20.6 µM (active).
`COc1c(Cl)ccc(Cl)c1C(=O)O` was tested, and the outcome was “inactive”.
With `CC(C)CCCCCCc1ccc(O)cc1` the outcome was “inactive”.
`CCCCC(CC)COC(=O)c1ccccc1C(=O)O` (stereo not given) was tested, and the AC50 was 41.9 µM (active).
`S=C([S-])NCCNC(=S)[S-].[Mn+2]` was tested, and the AC50 was 1.85 µM (active).
With `CCOC(=O)NCCOc1ccc(Oc2ccccc2)cc1` the AC50 was 71.2 µM (active).
`CCCCCCC(C)OC(=O)COc1nc(F)c(Cl)c(N)c1Cl` (stereo not given) was tested, and the outcome was “inactive”.
For `CCN(Cc1c(F)cccc1Cl)c1c([N+](=O)[O-])cc(C(F)(F)F)cc1[N+](=O)[O-]`, the outcome was “inactive”.
For `O=C(c1ccccc1)C1CCCCC1`, the outcome was “inactive”.
In the case of `CN(C)C(=O)Nc1ccc(Cl)c(Cl)c1`, the AC50 is reported as 50 µM (active).
For `CCOC(=O)C(C)Oc1ccc(Oc2nc3ccc(Cl)cc3o2)cc1` (stereo not given), the AC50 was 9.92 µM (active).
`C#C[C@]1(O)CC[C@H]2[C@@H]3CCC4=CC(=O)CC[C@@H]4[C@H]3CC[C@@]21CC` was tested, and the AC50 was 0.0365 µM (active).
`Cc1nn(C)c(Oc2ccccc2)c1C=NOCc1ccc(C(=O)OC(C)(C)C)cc1` was tested, and the AC50 was 3.08 µM (active).
With `CSC(=O)c1cccc2nnsc12` the outcome was “inactive”.
With `N[C@@H](Cc1cc(I)c(Oc2ccc(O)c(I)c2)c(I)c1)C(=O)O` the AC50 was 7.94 µM (active).
